Sa RN4220 lethal: kills Staphylococcus aureus RN4220. S. aureus RN4220 growth, OD600, 16 h. inhibition, % (no concentration beside the values). 330,000 compounds, 0.33% hits. AID 1259311; in the data active = inhibition above about 85%;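 note: plate controls were untreated cells for no effect and reference antibiotic for full effect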
SSB-PriA inh: inhibitors of Klebsiella pneumoniae PriA binding to SSB C-terminal tail | AlphaScreen SSBct-PriA binding, biotinylated peptide | inhibition, % at 33 µM | 430,000 compounds, 0.6% hits | AID 1272365; in the data active = inhibition mostly above about 37%, no sharp cut-off; inactive = mostly below about 20%;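 note: plate controls were negative control peptide for no effect and reference peptide for full effect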
ugtP null kill: growth inhibition of S. aureus ugtP deletion strain | S. aureus RN4220 ugtP deletion, OD600 growth, 16 h | growth inhibition, % (concentration not given with the values) | 330,000 compounds, 0.54% hits | AID 1259309; in the data active = growth inhibition above about 68%;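 note: plate controls were untreated wells for no effect and antibiotic for full effect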
An asterisk follows results filed as active; nt = no result shown; ! = a repeat was not active. Hits are enriched below; roughly 1% of the tested compounds scored in any of these assays.

SMILES | Sa RN4220 lethal | SSB-PriA inh | ugtP null kill
CS(=O)(=O)c1ccc(Nc2nc(C(=O)NCc3ccccn3)cs2)cc1 | nt | -7.0 | nt
O=c1c2nnn(Cc3ccc(F)cc3)c2ncn1Cc1ccc(Cl)c(Cl)c1 | nt | -10.0 | nt
Cc1nnc(SCC2=C(C(=O)O)N3C(=O)C(NC(=O)Cc4ccccc4)C3SC2)s1 (stereo not drawn) | 100.2* | 0.4 | 100.1*
CCCCCn1c(=O)c(C(=O)Nc2ccccc2C)c(O)c2ccccc21 | -0.9 | -11.5 | 30.1
CCC1OC(=O)C(C)C(OC2C[C@@](C)(OC)C(O)C(C)O2)C(C)C(O[C@@H]2OC(C)CC(N(C)C)C2O)[C@](C)(O)CC(C)C(=NOCOCCOC)C(C)C(O)[C@]1(C)O (stereo partly drawn) | nt | -4.7 | nt
N#CC(C#N)=C(Nc1ccc(F)cc1)SCc1cccc(Br)c1 | 100.2* | -2.3 | 95.6*
Cc1nnc(NC(=O)CN2CC(c3nc(-c4cnccn4)no3)C2)s1 | nt | -10.0 | nt
CC1CCN(S(=O)(=O)c2ccc(NC(=S)NC(=O)c3ccc(Cl)cc3)cc2)CC1 | -6.8 | 1.7 | 70.7
COc1ccc2nc(-n3nc(C)cc3NC(=O)[C@@H]3COc4ccccc4O3)sc2c1 | nt | -6.0 | nt
Cc1cccc(NC(=S)NN=C2CC(C)(C)Oc3ccc(O)cc32)c1 | 0.5 | 46.8* | 11.3
CC1=Nc2ccccc2/C1=C\c1nc(-c2ccccc2)oc1O | 1.0 | 7.3 | 67.2
COC(=O)c1ccc(C(=O)N(CCn2cccn2)c2nc3c(Cl)cccc3s2)cc1 | nt | -5.0 | nt
CCOC(=O)c1sc(NCc2ccco2)c(-c2nc3ccccc3s2)c1N | -6.8 | 11.7 | 6.5
O=C(Nc1nnc(SCc2cccc(F)c2)s1)c1ccc(S(=O)(=O)N2CCCCC2)cc1 | nt | -8.0 | nt
COC(=O)C(C)Sc1nc2c(cnn2-c2cccc(Cl)c2)c(=O)[nH]1 (stereo not drawn) | nt | 9.0 | nt
ON=Cc1ccccc1OCc1ccccc1F | 13.6 | -19.1 | 9.3
CC(C)=CCc1c(-c2ccc(O)cc2O)oc2c3c(cc(O)c2c1=O)OC(C)(C)C=C3 | 97.3* | nt | 99.3*
O=C(NN=Cc1ccc(-c2cccc(C(F)(F)F)c2)o1)c1ccccc1Br | 10.8 | 7.3 | 90.1*
Cc1nc(CCn2cnc3cc(C)c(C)cc32)no1 | nt | 4.0 | nt
COc1ccc2c(c1)C(C)=CC(C)(C)N2S(=O)(=O)c1ccc(Br)cc1 | -2.3 | -6.1 | 85.8*
CN1CCN(c2ccc([N+](=O)[O-])c3no[n+]([O-])c23)CC1 | 55.9 | nt | 98.1*
O=C(Nc1nc(-c2ccccn2)cs1)c1cccc(S(=O)(=O)N2CCOCC2)c1 | nt | 81.3* | nt
Cc1cc(C)cc(N2N=NC3C(=O)N(c4ccc5c(c4)CCC5)C(=O)C32)c1 (stereo not drawn) | nt | -6.0 | nt
O=C1CCCC(=O)N1CCS(=O)(=O)N1CCN(c2ccccc2F)CC1 | nt | 3.0 | nt
CCc1ccc(Nc2n[n+](-c3ccccc3)c(-c3c(Cl)cccc3Cl)s2)cc1 | 100.0* | 65.6* | 100.1*
SMILES | Sa RN4220 lethal | SSB-PriA inh | ugtP null kill
Cc1cc2oc(C(=O)N(Cc3ccc(N(C)C)cc3)CC3CCCO3)c(C)c2cc1C (stereo not drawn) | 3.8 | 49.6* | 27.6
CN(C)CCN(C(=O)c1ccccc1)c1nc2ccc(F)cc2s1 | nt | -11.0 | nt
CC(C(=O)NC1C(=O)N2C(C(=O)O)=C(CSc3nnnn3C)CSC12)n1cc(Cl)cn1 (stereo not drawn) | 99.8* | -3.5 | 100.2*
O=C(O)c1ccc(COc2ccc([N+](=O)[O-])cc2)o1 | 2.2 | -5.8 | 0.9
O=C(Nc1nc(-c2ccccn2)cs1)c1ccc2c(c1)CCCC2 | nt | 53.5 | nt
CCCCCCCCn1c(NS(=O)(=O)c2ccc(Cl)cc2)c(S(=O)(=O)c2ccc(C)cc2)c2nc3ccccc3nc21 | nt | 52.5 | nt
Ic1ccc(Cn2c(-c3ccc(I)o3)nc3ccccc32)o1 | nt | 1.0 | nt
CCc1c(C(=O)NC2CCCc3ccccc32)[nH]c(C)c1C(C)=O (stereo not drawn) | 3.4 | 5.2 | -8.5
Cc1ccnc2c(=O)cc[nH]c12 | nt | 104.0* | nt
Nc1ccc(S(=O)(=O)Nc2cnc3ccccc3n2)cc1 | 2.8 | -2.3 | 91.0*
COCCN1CCC(CNC(=O)C(=O)NC2CCCC2)CC1 | nt | -2.0 | nt
CC1CCC(C(C)C)C(OC(=O)Cn2c(COc3ccccc3)[n+](C)c3ccccc32)C1 (stereo not drawn) | 100.6* | 5.2 | 100.4*
CNC(=O)CSc1nc(C(C)(C)C)cc(C(F)(F)F)c1C#N | nt | -11.0 | nt
CS(=O)(=O)Cc1ccc(C(=O)Nc2nc(-c3ccccn3)cs2)cc1 | nt | 16.9 | nt
Cc1cc(NN=Cc2ccccc2O)nc(-c2ccccc2O)n1 | -1.8 | -4.9 | -15.1
Cc1nc(C)c(C(=O)N2CC(S(=O)(=O)Cc3ccco3)C2)s1 | nt | -7.0 | nt
Cc1ccc([N+](=O)[O-])cc1N=C(c1ccc([N+](=O)[O-])cc1)N1CCOCC1 | 1.1 | 16.2 | -2.3
CCCOc1cc(O)c(-c2n[nH]c(C)c2Oc2ccccc2)cc1CC | nt | 11.0 | nt
O=C(Nc1ccccc1)Nc1cc(OCC(F)(F)F)cc(OCC(F)(F)F)c1 | 90.4* | -28.0 | 93.8*
CCOc1ccc(/C=C/[N+](=O)[O-])c2ccccc12 | 95.7* | 12.1 | 95.2*
Cc1ncn(CC(=O)N2CCC[C@H](Cc3nc(-c4ccsc4)no3)C2)c(=O)c1C | nt | 5.0 | nt
CC(=O)c1ccc(-n2c(C)ccc2-c2ccccc2)cc1 | 3.8 | -5.7 | 37.9
O=C(Nc1nc2c(Cl)cccc2s1)c1ccc([N+](=O)[O-])o1 | 99.9* | -3.2 | 100.4*
Oc1c(Cl)cc(Cl)cc1CN1CCN(Cc2ccccc2)CC1 | -3.2 | -18.5 | -0.2
CC(=O)NC(c1cccs1)c1cc(F)c2cccnc2c1O (stereo not drawn) | 16.2 | 5.7 | -5.5
SMILES | Sa RN4220 lethal | SSB-PriA inh | ugtP null kill
CCC(=O)NCCS(=O)(=O)N1CCN(c2ccc(OC)cc2)CC1 | nt | 8.0 | nt
COc1ccc(C(O)=CC(=O)C(=O)NNC(=O)C(O)(c2ccccc2)c2ccccc2)cc1 | nt | -1.7 | nt
C=C(C)COc1ccc(-c2[nH]ncc2-c2ccccc2)c(O)c1 | -16.1 | -12.4 | 83.9*
COc1cc([N+](=O)[O-])ccc1NC(=O)CSc1cccc2cccnc12 | nt | -11.0 | nt
Cc1ccc(=O)n(C(C)C(=O)NCCc2c[nH]c3ccccc23)n1 (stereo not drawn) | nt | -6.0 | nt
Cc1cccc(CC(=O)Nc2cc(C)nn2-c2nc(C)cc(=O)[nH]2)c1 | nt | 51.0* | nt
Cn1ccnc1SCC(=O)Nc1ccc(SC(F)F)cc1 | 4.6 | 11.5 | 5.6
CCCCn1c(=O)c(C(=O)Nc2ncccc2C)c(O)c2ccccc21 | 67.0 | 2.0 | 100.2*
Brc1ccc(Cn2c(-c3ccc(Br)o3)nc3ccccc32)o1 | -1.4 | 57.0*! | -7.3
O=C(Nc1nc2c(s1)C(=O)NCCC2)c1c[nH]c(=O)c(Cl)c1 | nt | 1.0 | nt
CCn1cc(C(=O)O)c(=O)c2cnc(N3CCN(C(=S)NC(=O)c4ccc(F)c(F)c4)CC3)nc21 | 10.8 | 6.6 | 14.0
CN1C(=CC=NNC(=O)c2ccccc2Br)C(C)(C)c2ccccc21 | -2.3 | nt | 88.0*
Cc1nc2c(-c3ccccc3)c(C)[nH]n2c(=O)c1Cc1ccccc1 | 2.5 | 9.0 | -7.1
O=[N+]([O-])c1ccc(Cl)c(C=NN2CCN(Cc3ccccc3Cl)CC2)c1 | -0.1 | 19.9 | 1.1
COc1ccc(C(=O)/C=C2\Sc3ccccc3N2C)cc1 | 7.4 | -15.8 | 7.1
Cc1cccc(CSC(=N)N)c1 | -1.8 | -7.8 | 4.7
COc1ccc(S(=O)(=O)N2CCC(C(=O)Nc3sc4c(c3C#N)CC[C@H](C)C4)CC2)cc1 | nt | -3.0 | nt

Compound activity deposited in PubChem by several laboratories.
